The structures appear in SMILES notation. Inconclusive results are not listed. A number with no mark means an inactive call. Active and inactive are the calls of the source. Calls come from the whole dose curve; as a rule, active = well fitted cell-killing curve with a large enough effect; inconclusive = small, poorly fitted or top-dose-only effect, or effect the other way; inactive = no such curve, though single readings can be large or run the other way.

We go through 14 compounds from PubChem BioAssay AID1345085 (National Center for Advancing Translational Sciences (NCATS), 2018).
% is set by controls: 0 for no effect and ±100 for the full control effect; potency is the fitted concentration of half-maximal effect.

The test system of the assay is PA-1. Description: Confirmatory qHTS for gynecologic anti-cancer compounds from libraries of approved drugs and bioactive compounds. Note: nearly all actives have a fitted effect of over 55% in size. Particulars: gynecologic cancer cell panel viability, ATPlite luminescence, 48 h; series mostly up to 57.6 µM; activity change, negative = viability loss: at the top concentration. The essentials:
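ATPlite luminescence read-out of cell viability; IC50 from 11-point 1:3 titrations, 57.5 uM to 0.977 nM, 48 h compound exposure at 37 C, 5% CO2. Cells seeded at 1,000/well 16 h before dosing.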
With `NC(=O)c1ccc2nc(-c3ccc(Oc4ccc(Cl)cc4)cc3)[nH]c2c1`, the Potency is 6850 nM (active).
The same measure, in the same setting: the value for `FC(F)(F)c1ccc(/C=C/c2nc(COc3ccc(CCCCn4ccnn4)cc3)co2)cc1` was 19.3 nM (active).
As for `CN(c1nccc(=O)[nH]1)C1CCN(c2nc3ccccc3n2Cc2ccc(F)cc2)CC1`, the “activity change, negative = viability loss” value is -2.59%.
Turning to `COc1c(C)c2c(c(O)c1C/C=C(\C)CCC(=O)O)C(=O)OC2`, the Potency was 2170 nM (active).
Still for that read-out and setting: the value for `COc1cccc2c1C(=O)c1c(O)c3c(c(O)c1C2=O)C[C@@](O)(C(=O)CO)C[C@@H]3O[C@H]1C[C@H](N)[C@H](O)[C@H](C)O1` was 432 nM (active); that for `CNCc1ccc(-c2[nH]c3cc(F)cc4c3c2CCNC4=O)cc1` was 19300 nM (active).
Still for that read-out and setting: for `O=C(/C=C/c1cccc(S(=O)(=O)Nc2ccccc2)c1)NO` the value was 595 nM (active).
For the compound `O=C(O)c1ccc(Nc2ncc3c(n2)-c2ccc(Cl)cc2C(c2c(F)cccc2F)=NC3)cc1`, the Potency was 968 nM (active).
For the compound `Nc1ccccc1NC(=O)c1ccc(CNC(=O)OCc2cccnc2)cc1`, the Potency was 1530 nM (active).
The same measure, in the same setting: for `COc1c(C)c2c(c(O)c1C/C=C(\C)CCC(=O)OCCN1CCOCC1)C(=O)OC2` the value was 485 nM (active); for `COCCOc1nc(-c2ccc(Cl)c(Cl)c2)n(-c2ccc(NC(=O)CCl)cc2)n1`, 8630 nM (active).
Turning to `C=CC(=O)Nc1cc2c(Nc3ccc(F)c(Cl)c3)ncnc2cc1OCCCN1CCOCC1`, the Potency is 30600 nM (active).
Still for that read-out and setting: for `O=C1Cc2cc(CCN3CCN(c4nsc5ccccc45)CC3)c(Cl)cc2N1` the value was 24300 nM (active).
Still for that read-out and setting: the value for `Cc1cc(Nc2cc(N3CCN(C)CC3)nc(Sc3ccc(NC(=O)C4CC4)cc3)n2)n[nH]1` was 2170 nM (active).
